Apoferritin bind: binds horse apoferritin like a general anesthetic | P02791 | 350,000 compounds, 0.074% hits | apoferritin/1-aminoanthracene competitive binding, fluorescence | Potency, µM (series often up to 77.5 µM), without a hit: at the top dose activity change, negative = displacement, hits mostly inhibitors | AID 485281; further: potency means the concentration at half of the fitted maximal effect; on the % scale 0 is the no-effect control and ±100 the full control effect; nearly all actives have a fitted effect of over 20% in size
Target sequence (P02791 2-175 limits assumed): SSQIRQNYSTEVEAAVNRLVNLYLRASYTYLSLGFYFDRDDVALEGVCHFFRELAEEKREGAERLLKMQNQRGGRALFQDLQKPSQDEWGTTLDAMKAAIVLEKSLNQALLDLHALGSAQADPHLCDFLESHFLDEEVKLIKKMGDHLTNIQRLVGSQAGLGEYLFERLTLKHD
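Horse-spleen apoferritin (10 uM) in 50% saturated 1-aminoanthracene in PBS was incubated 10 min at room temperature with compound. Fluorescence (ex 380, em 535 nm) was normalized to free and bound 1-AMA, with concentration-response fitted by a four-parameter Hill equation.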
D2 ag-1: D2 dopamine receptor (human) agonism; P14416; HEK293 T-REx D2 cells, calcium flux agonist mode; activation, % at 2 µM; 340,000 compounds, 0.53% hits; AID 485358;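 active means activation over 3 SD above normal in the single-dose calcium agonist read, cut at about 30% in these data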; further: 0% is about no effect
Target sequence (P14416 whole entry, looked up): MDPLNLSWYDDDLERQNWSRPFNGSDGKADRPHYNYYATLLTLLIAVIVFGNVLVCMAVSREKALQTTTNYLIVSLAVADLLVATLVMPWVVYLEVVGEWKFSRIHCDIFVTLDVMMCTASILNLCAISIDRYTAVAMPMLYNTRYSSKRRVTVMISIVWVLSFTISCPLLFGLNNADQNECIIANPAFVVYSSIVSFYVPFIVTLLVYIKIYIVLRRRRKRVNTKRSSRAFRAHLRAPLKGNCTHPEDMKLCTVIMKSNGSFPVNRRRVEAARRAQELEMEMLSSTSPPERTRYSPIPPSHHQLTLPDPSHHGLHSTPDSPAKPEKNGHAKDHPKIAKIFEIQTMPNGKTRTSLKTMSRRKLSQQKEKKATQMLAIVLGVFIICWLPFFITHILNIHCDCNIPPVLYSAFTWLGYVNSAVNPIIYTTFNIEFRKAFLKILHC
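Tetracycline-induced HEK293 T-REx cells with force-coupled D2 receptor, plated overnight at 30 C, loaded with no-wash calcium dye. After a 10 s baseline, compound was pin-added and calcium flux read kinetically for 180 s; calcium rises flagged agonists.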
D2 ag-2: agonists of human D2 dopamine receptor (beta-arrestin) | DiscoveRx PathHunter D2 beta-arrestin, luminescence, 90 min; 100% = 57 uM dopamine signal | activation, % (concentration not given with the values) | 360,000 compounds, 0.084% hits | AID 624465; in the data active means activation above about 40%; inconclusive means between about 15% and that limit
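DiscoveRx PathHunter D2 beta-arrestin cells (2,100/well) attached overnight, then compound-stimulated 90 min at 37 C in HBSS/10 mM HEPES/0.1% Tween-20 buffer; beta-galactosidase complementation read by luminescence after 1 h at ambient temperature. Dopamine 57 uM final (EC100) as control.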
D2 PAM-1: positively modulates the human D2 dopamine receptor allosterically. HEK293 T-REx D2, calcium flux, EC20 dopamine potentiation. 340,000 compounds, 0.34% hits. P14416. potentiation, % at 10 µM. AID 485347;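 active means potentiation over 3 SD above the plate norm, cut at about 30% in these data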; further: 0% is about no effect
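Tetracycline-induced HEK293 T-REx cells force-coupled to calcium signalling expressed D2; compounds were pin-added after a 10 s baseline, read kinetically 180 s, then an EC20 dopamine challenge followed with a further 180 s calcium read.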
D2 PAM-2: potentiates the human D2 dopamine receptor allosterically | P14416 | DiscoveRx D2 beta-arrestin cells, luminescence, 90 min; 100% = 57 uM dopamine signal | potentiation, % (no concentration beside the values) | 360,000 compounds, 0.23% hits | AID 624464; in the data active means potentiation above about 50%; inconclusive means mostly about 30% to 49%
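PathHunter D2 cells, attached overnight at 37 deg C, received compound in DMSO plus dopamine at EC20 (50 nM final) for 90 min at 37 deg C. Beta-arrestin recruitment was read as luminescence after 1 h with detection reagent at ambient temperature.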
D2 antag: D2 dopamine receptor (human) antagonism | inhibition, % at 10 µM | HEK293 TREx D2 cells, calcium flux, dopamine EC80 | P14416 | 340,000 compounds, 2% hits; in the data active means inhibition above about 30%; inactive means below that, where a call was filed; further: 0% is about no effect
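Measurement of antagonist activity uses fluorescent calcium dye in inducible HEK293 T-REx D2 cells: 10 s baseline, compound addition with 180 s read, EC80 dopamine addition with a further 180 s read.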
D3 ag: confirmation of human D3 dopamine receptor agonists, beta-arrestin; shares compounds with D2 ag-1; DiscoveRx D3 beta-arrestin cells, luminescence, 90 min; Potency, µM (doses to about 76.9 µM), inactives show at the highest dose activation, actives largely listed as activators; 2,300 compounds, 4% hits; AID 720506;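 further: potency means the concentration at half of the fitted maximal effect; 100% = dopamine control response; nearly all actives have a fitted effect of over 70% in size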
D2 ag-3: D2 receptor agonism, beta-arrestin counterscreen; shares compounds with D2 ag-1; DiscoveRx PathHunter D2 beta-arrestin, luminescence, 90 min; response scale: percent relative to full dopamine signal; Potency, µM (top dose mostly 76.9 µM), inactives show top-dose activation, actives largely listed as activators; 2,300 compounds, 5.9% hits; AID 720507; further: potency means the concentration at half of the fitted maximal effect; % of control where 0% means no effect; nearly all actives have a fitted effect of over 70% in size
Numbers without * were called inactive; ? = inconclusive; nt = not tested or not shown; [ ] = another dose, or the depositor's remark. Shown are actives, neighbours in structure and some others; about 2.5% of the full set was active somewhere. Unless noted, the call rests on the fitted dose curve; in most records, active means well fitted curve in the direction sought with a large enough effect; inconclusive means small, poorly fitted or top-dose-only effect, or another doubt; inactive means no such curve, though single readings can be large; an effect the other way counts as inactive or inconclusive.

SMILES	Apoferritin bind	D2 ag-1	D2 ag-2	D2 PAM-1	D2 PAM-2	D2 antag	D3 ag	D2 ag-3
O=C(COc1ccc(Br)cc1)Nc1ccccc1C(=O)N1CCOCC1	-4%	0	-6	-2	-4	-4	nt	nt
Cc1cc(C)n2cc(CSc3nnc(-c4ccccc4)o3)nc2n1	-14%	-1	-1	10	-2	-6	nt	nt
O=C(C1CCCN(Cc2ccc3c(c2)OCO3)C1)N1CCCC1 (stereo unspecified)	-2%	0	-1	1	-4	-13	nt	nt
O=C(Cn1ccc(=O)[nH]c1=O)NCCO	-2%	2	-5	1	2	-2	nt	nt
COc1cc(/C=C2/C(=O)CNC2=O)ccc1O	-2%	37*	-1	-18	-1	3	nt	nt
COc1ccc(NC(=O)CSC2=C(C#N)C(c3ccco3)C3=C(CCCC3=O)N2)c(OC)c1 (stereo unspecified)	?	0	0	10	-1	5	nt	nt
O=C(NCC1CCCCC1)c1cccnc1Cl	2%	2	-5	1	-8	-6	nt	nt
O=C(CCS(=O)NCc1ccccc1)NCc1ccccc1 (stereo unspecified)	-12%	0	nt	18	nt	-29	nt	nt
O=C(CN1CCOCC1)Nc1nc2ccc(F)cc2s1	-2%	-1	-2	-3	5	7	nt	nt
CCN1CCc2c(sc(NC(=S)NC(=O)c3ccco3)c2C(N)=O)C1	-15%	30*	-10	-5	-19	-21	8%	-5%
O=C(CN1CCN(C(=O)c2ccco2)CC1)Nc1cccc(S(=O)(=O)N2CCCC2)c1	nt	30	6	2	3	13	17%	17%
COc1cccc(N2CCN(Cc3nc(N)nc(N4CCCc5ccccc54)n3)CC2)c1	5%	56*	?	-25	5	59*	27%	?
CC(C)(C)C1CCC(OCC(O)CN2CCN(c3ccccc3)CC2)CC1 (stereo unspecified)	-5%	68*	?	-34	3	74*	0.35µM*	?
CCOC(=O)N1CCC(NC(=O)CCS(=O)(=O)c2ccc3c(c2)CCN3C(=O)CC)CC1	-2%	66*	?	-21	4	73*	12%	?
Oc1ccc(Cl)cc1CNCc1ccc(Cl)cc1	nt	1	0	-20	-81	-6	-3%	-2%
CCN(C(=O)COC(=O)c1ccc(O)cc1O)c1c(N)n(Cc2ccccc2)c(=O)[nH]c1=O	nt	-1	-3	-1	1	-6	-3%	-5%
CC(C)N(C(=O)Nc1ccc2nsnc2c1)C(C)C	325%	53*	6	-1	5	-1	?	19%
Cc1[nH]c2ccccc2c1C(=O)CN1C(=O)C(=O)N(CCC2=CCCCC2)C1=O	nt	0	5	-1	-2	-7	nt	nt
CC1(CC(=O)N/N=C/c2ccc(OCc3ccc(Cl)cc3Cl)cc2)OCCCO1	-17%	0	3	-5	1	15	nt	nt
Cc1nc2ncnn2c(C)c1CCC(=O)NCCCN1CCN(c2cccc(Cl)c2)CC1	-3%	76*	?	-18	-1	72*	9%	?
Cc1noc(C)c1COc1ccc(C(=O)N2CCN(c3ccccc3F)CC2)cc1	nt	nt	2	-7	-3	nt	nt	nt
O=[N+]([O-])c1ccc(Cl)c(CN2CCN(c3ncccn3)CC2)c1	-15%	9	13	-7	0	33*	10%	13%
COc1ccc(-c2nnc(SCC(=O)NNC(=O)c3ccc(C)cc3)o2)cc1	3%	0	0	-1	6	5	nt	nt
CCCCN(CC)CCCNC(=O)CC1Oc2ccccc2NC1=O (stereo unspecified)	-9%	81*	53*	-18	?	87*	?	50µM*
CCCCC(=O)Nc1cccc(-c2cn3ccccc3n2)c1	-10%	0	2	-4	-14	12	nt	nt
SMILES	Apoferritin bind	D2 ag-1	D2 ag-2	D2 PAM-1	D2 PAM-2	D2 antag	D3 ag	D2 ag-3
COc1cc(/C=C/C(=O)O)ccc1O	3%	nt	-5	nt	-10	nt	nt	nt
CC(=O)Nc1ccc(Br)c(Cl)c1	9%	1	-1	-7	-6	-3	nt	nt
O=C(OCCN1C(=O)c2cccc3c(N4CCOCC4)ccc(c23)C1=O)c1ccc(Cl)cc1	2%	70*	-2	-2	-22	4	5%	1%
COc1ccccc1N1CCN(CCCCOc2ccc(C)cc2C)CC1	-14%	62*	10	-29	0	82*	3%	7%
CC(NC(=O)c1cccnc1)C(c1ccccc1)N1CCN(C)CC1 (stereo unspecified)	-8%	0	-2	13	-7	5	nt	nt
O=C(Nc1ccccc1C(F)(F)F)C(O)(c1ccccc1)C1CCCCC1 (stereo unspecified)	nt	1	-3	-8	-10	3	-12%	-2%
CC(CCc1ccccc1)NCC#N (stereo unspecified)	-13%	57*	8	-17	-8	34*	8%	6%
O=C(Cc1ccccc1)Nc1cccc(S(=O)(=O)N2CCCCCC2)c1	nt	-2	5	3	0	12	nt	nt
C=CCC1(CC=C)CCCN1C(=O)c1cc(COc2ccc(C)nc2)on1	-2%	0	11	6	-7	-13	nt	nt
O=C1CCc2cc(S(=O)(=O)Nc3ccccc3)ccc2N1	nt	1	7	-4	-1	-4	nt	nt
O=C(CCN1CCN(c2ccccc2)CC1)NNC(=O)Cc1ccc(Br)cc1	nt	77*	12	-23	-27	70*	-3%	24%
Cc1cccc(N2CCN(Cc3cn(C)nc3-c3ccccc3F)CC2)n1	-9%	51*	?	-24	-7	30*	1%	17%
Cc1ccc(C(=O)CCC(=O)OCC(=O)NNC(=O)c2ccc([N+](=O)[O-])cc2)cc1	nt	nt	1	nt	28	nt	0%	5%
